Results reported in PubChem BioAssay (NCATS).
Where “and” joins values, the source holds several entries; their conditions need not be identical. Equal values may be shown once. Results filed as inconclusive are left out. Calls of active or inactive are those of the source. Calls follow the shape of the dose curve; as a rule, active = well fitted curve in either direction with a large enough effect (not every such curve was filed as active); inconclusive = small, poorly fitted or top-dose-only effect, or another doubt; inactive = flat fitted curve, though single readings scatter.
% is scaled to controls: 0 for no effect and ±100 for the full control effect.

Assay: Stat Signaling Pathway (AID 446)
Conditions: ME-180 SIE beta-lactamase reporter, IL-6 stimulated, 5 h; at 17.2 µM (top of the series)
Experimental: NCGC Assay Overview: The IL-6/STAT signaling pathway was assayed in ME-180 cervical carcinoma cells by a beta-lactamase reporter gene controlled by a STAT Inducible Element (SIE). This reporter is induced by IL-6 at 40 pM AC50 and inhibited by the pan JAK inhibitor, 2-(1,1-Dimethylethyl)-9-fluoro-3,6-dihydro-7H-benz[h]-imidaz[4,5-f]isoquinolin-7-one, at approximately 10 nM AC50. Plated cells were incubated overnight and on the following day, stimulated with 40 pM IL-6 for 5 hrs. The assay was screened at the AC50 of IL-6 activation to identify both inhibitors and activators of IL-6/STAT signaling.
NCGC Assay Protocol Summary: Cells were trypsinized, washed in assay medium (AM, OPTI MEM with 0.5% fetal bovine serum, 0.1 mM nonessential amino acids, 1 mM sodium pyruvate, 10mM HEPES pH 7.3, 100U/ml penicillin, and 100 ug/ml streptomycin) and suspended at 6 x 10e5/ml in AM. Approximately […] cells in 5 uL/well was dispensed into 1536 well plates and the cells were incubated overnight at 37 C. 23 nL of compound were delivered by a pin tool and 1 uL of IL-6 (40 pM final concentration in AM) was added. After centrifugation at 1000 rpm for less than a minute, plates were incubated at 37C for 5 hrs. One uL of detector mix (LiveBLAzerTM, Invitrogen) was added, the plates incubated at room temperature for 2.5 hrs, and fluorescence intensity at 460 and 530 nm emission was measured at 405 nm excitation by an Envision (Perkin Elmer) or Safire II (Tecan). Data were normalized by GeneData to the controls for AC90 stimulation (300 pM IL-6) and to AC90 inhibition (125 nM Jak inhibitor, 40 pM IL-6 in AM).
With CC(C)NC[C@H](O)COc1ccc(CC(N)=O)cc1 the activity, negative = inhibition was 2.19% (inactive) and -5.69% (inactive).
For O=[N+]([O-])c1cccc2cn[nH]c12, the activity, negative = inhibition was -4.16% (inactive).
For CCCn1c(=O)c2[nH]c(C3CCCC3)nc2n(CCC)c1=O, the activity, negative = inhibition was -4.29% (inactive).

Same assay, conditions: ME-180 SIE beta-lactamase reporter, IL-6 stimulated, 5 h; at 38 µM (top of the series)
For CC(C)NC[C@H](O)COc1ccc(CC(N)=O)cc1, the activity, negative = inhibition was 0.94% (inactive) and 14.3% (inactive).
In the case of O=[N+]([O-])c1cccc2cn[nH]c12, the activity, negative = inhibition is reported as -5.67% (inactive).
In the case of CCCn1c(=O)c2[nH]c(C3CCCC3)nc2n(CCC)c1=O, the activity, negative = inhibition is reported as -11.4% (inactive).

Same assay, conditions: ME-180 (cervical carcinoma) SIE beta-lactamase reporter, IL-6 stimulated, 5 h; at 38 µM (top of the series) unless noted
For NOCC(=O)O, the activity, negative = inhibition was 4.25% (inactive).
For O=C(O)c1cccnc1C(=O)O, the activity, negative = inhibition was -7.1% (inactive).
With Cc1nc2c(OCc3ccccc3)cccn2c1CC#N the activity, negative = inhibition was -13.9% (inactive).
With CCCCCCCC/C=C\CCCCCCCC(=O)NCCc1ccc(O)c(O)c1 the activity, negative = inhibition was 0.267% (inactive).
In the case of O=c1onc2n1-c1cc(Br)ccc1OC2, the activity, negative = inhibition is reported as -16.1% (inactive).
For O=C(O)C1=CCNCC1, the activity, negative = inhibition was 16.7% (inactive).
For NCCCCN, the activity, negative = inhibition was -10.8% (inactive).
With S=C(S)N1CCCC1 the activity, negative = inhibition was 7.91% (inactive).
In the case of CCn1c(=O)[nH]c2cc(Cl)c(Cl)cc21, the activity, negative = inhibition is reported as -18.6% (inactive).
With CCN(c1nc(N)c(C(=O)N=C(N)N)nc1Cl)C(C)C the activity, negative = inhibition was -24.1% (inactive).
With CC1CNCCN1S(=O)(=O)c1cccc2cnccc12 (stereo not given) the activity, negative = inhibition was -1.62% [at 17.2 µM] (inactive).
With CC(=O)NCCc1c[nH]c2ccc(O)cc12 the activity, negative = inhibition was -51.8% (inactive).
For O=c1[nH]c(=S)[nH]c(-c2ccccc2)c1Cc1c(O)ccc2ccccc12, the activity, negative = inhibition was -12.5% [at 7.69 µM] (inactive).
In the case of N[C@@H](Cc1ccc(O)c(I)c1)C(=O)O, the activity, negative = inhibition is reported as 5.15% [at 17.2 µM] (inactive).
For CCCCCCCCCCCCCCSCC(=O)O, the activity, negative = inhibition was -3.53% (inactive).
In the case of N#CC(C#N)=C(N)/C(C#N)=C/c1ccc(O)cc1, the activity, negative = inhibition is reported as 5.06% (inactive).
For NCCCCN=C(N)N, the activity, negative = inhibition was -20.8% (inactive).
For O=c1ccc2c(OCCCCc3ccccc3)c3ccoc3cc2o1, the activity, negative = inhibition was 3.59% (inactive).
In the case of CSC(=N)N, the activity, negative = inhibition is reported as -2.27% (inactive).
In the case of O=C(c1ccc2c(c1)OCCO2)N1CCCCC1, the activity, negative = inhibition is reported as 25% (inactive).
For O=c1[nH]c2cc(Cl)ccc2c(O)c1-c1ccc(Oc2ccccc2)cc1, the activity, negative = inhibition was -10.1% (inactive).
With CN(C)S(=O)(=O)c1ccc2c(c1)/C(=C/c1cc3c([nH]1)CCCC3)C(=O)N2 the activity, negative = inhibition was -60.7% (active).
In the case of N#Cc1cc2nc(O)c(O)nc2cc1[N+](=O)[O-], the activity, negative = inhibition is reported as -26.5% (inactive).
In the case of CN(C)CCC(c1ccc(Br)cc1)c1ccccn1 (stereo not given), the activity, negative = inhibition is reported as 1.22% [at 17.2 µM] (inactive).
For COCc1nc2c([nH]1)c(=O)n(C)c(=O)n2CC(C)C, the activity, negative = inhibition was -22% (inactive).
For C=CCn1c(=O)c2c(nc(-c3ccc(S(=O)(=O)O)cc3)n2C)n(C)c1=O, the activity, negative = inhibition was 20.8% (inactive).
For O=C1Cc2c([nH]c3ccc(Br)cc23)-c2ccccc2N1, the activity, negative = inhibition was -29.2% (active).
In the case of Cn1ccnc1, the activity, negative = inhibition is reported as 8.3% (inactive).
With NCCCNCCCCNCCCN the activity, negative = inhibition was -4.41% (inactive).
With Nc1ncnc2c1ncn2C1CCCC1 the activity, negative = inhibition was 8.7% (inactive).
For Oc1ccc(Cn2cc[nH]c2=S)cc1, the activity, negative = inhibition was 25% (inactive).
For CCCCCCN(CCCCCC)C(=O)Cc1c(-c2ccc(F)cc2)[nH]c2ccccc12, the activity, negative = inhibition was 6.88% (inactive).
For COc1ccccc1N1CCN(CCCCN2C(=O)c3ccccc3C2=O)CC1, the activity, negative = inhibition was 19% (inactive).
With N#C/C(=C\c1ccc(O)c(O)c1)C(=O)NCCCNC(=O)/C(C#N)=C/c1ccc(O)c(O)c1 the activity, negative = inhibition was -7.91% (inactive).
